Laboratory results taken from PubChem BioAssay (EPA / NIEHS).
Results filed as inconclusive are left out. The source made the active and inactive calls. How the source made its calls: active means hit-call score of the fitted dose curve at least 0.9, where 1 is the maximum; inconclusive means response in the unintended direction; inactive means score below 0.9.

These compounds were tested against Steroid hormone receptor ERR1 (Homo sapiens) (UniProt P11474) (assay: ATG_ERRa_TRANS: Attagene TRANS-FACTORIAL HepG2 Assay for human Estrogen-Related Receptor alpha (ERRa) (AID 2282971)). Conditions: HepG2 Attagene TRANS reporter, ERRa transactivation.
Sequence of Steroid hormone receptor ERR1 (Homo sapiens) (P11474 whole entry, looked up): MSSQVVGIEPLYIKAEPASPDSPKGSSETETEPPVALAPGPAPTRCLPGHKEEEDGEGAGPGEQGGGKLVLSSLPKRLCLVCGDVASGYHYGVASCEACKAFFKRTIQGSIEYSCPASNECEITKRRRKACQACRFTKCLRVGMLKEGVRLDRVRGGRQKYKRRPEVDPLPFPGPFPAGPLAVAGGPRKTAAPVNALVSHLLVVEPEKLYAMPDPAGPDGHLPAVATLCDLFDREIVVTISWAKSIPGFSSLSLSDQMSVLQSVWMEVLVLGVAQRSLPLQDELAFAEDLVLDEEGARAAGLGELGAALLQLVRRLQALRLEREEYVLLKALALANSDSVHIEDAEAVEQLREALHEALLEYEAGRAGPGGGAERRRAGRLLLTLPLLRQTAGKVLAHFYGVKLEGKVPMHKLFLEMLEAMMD
Procedure: ATG_TRANS is a cell-based, multiplexed-readout assay that uses HepG2, a human liver cell line, with measurements taken at 24 hours after chemical dosing in a 24-well plate.ATG_ERRa_TRANS is one of 30 assay component(s) measured or calculated from the ATG_TRANS assay. It is designed to make measurements of mRNA induction, a form of inducible reporter, as detected with fluorescence intensity signals by Reverse transcription polymerase chain reaction (RT-PCR) and Capillary electrophoresis technology.Data from the assay component ATG_ERRa_TRANS was analyzed into 1 assay endpoint. This assay endpoint, ATG_ERRa_TRANS, was analyzed in the positive analysis fitting direction relative to DMSO as the negative control and baseline of activity. Using a type of inducible reporter, measures of mRNA for gain-of-signal activity can be used to understand the reporter gene at the transcription factor-level as they relate to the gene ESRRA. Furthermore, this assay endpoint can be referred to as a primary readout, because this assay has produced multiple assay endpoints where this one serves a reporter gene function. To generalize the intended target to other relatable targets, this assay endpoint is annotated to the nuclear receptor intended target family, where the subfamily is steroidal.
Human liver HepG2 cells are transiently transfected with multiple reporter transcription units (MRTUs) in 6-well plates using FuGene 6 reagent (Roche; 3 ml FuGene/1 mg DNA). The MRTU constructs are regulated by a cis-regulating element (promoter). […] A major difference between the CIS and TRANS system is that in CIS activities of endogenous TFs are measured, whereas the TRANS assay evaluates changes in activities of exogenous, chimeric NR-Gal4 proteins. […] At the end of 24 hour incubation, total RNA was isolated using TriZol reagent (Invitrogen). The isolated RNA is then reverse-transcribed using oligo(dT) primer and Mo-MLV reverse transcriptase (Invitrogen) with DNAse I (Ambion) treatment for 30 min. The one-tenth of the produced cDNA was amplified by PCR using Taq DNA polymerase (Invitrogen) and two reporter sequence-specific primers. The PCR products were fluorescently labeled by primer extension with 6-arboxyfluorescein (6-FAM) 5'-labeled reporter sequence-specific primer (2 min at 95 C, 20 s at 68 C and 10 min at 72 C) and these products were digested with 5U of HpaI (New England Biolabs) for 2h at 37 C. The fragments were purified using Qiaquick PCR columns (Qiagen), analyzed on an ABI 3130xL genetic analyzer (Applied Biosystems) with peak positions identified by using a set of X-rhodamine (ROX)-labeled MapMarker1000 molecular weight standards (BioVentures). The raw capillary electrophoresis data was processed using Attagraph software (Attagene).

outcome, inactive:
c1ccc2cc(Nc3ccc(Nc4ccc5ccccc5c4)cc3)ccc2c1, COC(=O)c1ccc(OC)cc1, CCCCCCOC(=O)C(C)C, O=C(O)CCCCCCCCCCCC(=O)O, CN(C)c1ccncc1, C[Si]1(C)O[Si](C)(C)O[Si](C)(C)O1, Clc1cc(Cl)c(-c2c(Cl)c(Cl)cc(Cl)c2Cl)cc1Cl, C=C(C)C(=O)OCCOC1CC2CC1C1C=CCC21 (stereo not given), Nc1ccccc1[N+](=O)[O-], N#Cc1ccc(CC(=O)c2cccc(C(F)(F)F)c2)cc1, C1CCOC1, CCC1CCCCC1, O=C1OC(=O)c2c(Cl)c(Cl)c(Cl)c(Cl)c21, CC1CC(O)CC(C)(C)C1 (stereo not given), FC(F)(F)COCC(F)(F)F, Nc1ccc(N)c2c1C(=O)c1ccccc1C2=O, C[C@@H]1CCN(C(=O)[C@H](CCCN=C(N)N)NS(=O)(=O)c2cccc3c2NC[C@H](C)C3)[C@@H](C(=O)O)C1, COc1ccccc1N=Nc1c(S(=O)(=O)O)cc2cc(S(=O)(=O)O)cc(NC(C)=O)c2c1O, Cc1ncc([N+](=O)[O-])n1CCO, CCCN(CCC)S(=O)(=O)c1ccc(C(=O)O)cc1, CCCCC(CC)COC(C)=O (stereo not given), O=[N+]([O-])c1cccc(Cl)c1, CN1CCOCC1, C=CC(=C)CCCC(C)(C)OC(C)=O, CC(C)(C)CC(C)(C)c1ccc(OCCOCC[N+](C)(C)Cc2ccccc2)cc1, OC[C@H]1O[C@@H]2O[C@H]3[C@H](O)[C@@H](O)[C@@H](O[C@H]4[C@H](O)[C@@H](O)[C@@H](O[C@H]5[C@H](O)[C@@H](O)[C@@H](O[C@H]6[C@H](O)[C@@H](O)[C@@H](O[C@H]7[C@H](O)[C@@H](O)[C@@H](O[C@H]8[C@H](O)[C@@H](O)[C@@H](O[C@H]9[C@H](O)[C@@H](O)[C@@H](O[C@H]1[C@H](O)[C@H]2O)O[C@@H]9CO)O[C@@H]8CO)O[C@@H]7CO)O[C@@H]6CO)O[C@@H]5CO)O[C@@H]4CO)O[C@@H]3CO, O=C(O)CNc1ccccc1, C1CCCCC1, COC(=O)C=C(C)CCC=C(C)C, C#CC(C)(O)CC(C)C (stereo not given), Cc1ccc(S(=O)(=O)Oc2ccc(N=Nc3ccc(-c4ccc(N=Nc5c(O)ccc6cc(S(=O)(=O)O)cc(S(=O)(=O)O)c56)c(C)c4)cc3C)cc2)cc1, O=[N+]([O-])c1ccc(O)cc1C(F)(F)F, CC(O)C1CCCCC1 (stereo not given), CCCC1O[C@@H]2C[C@H]3[C@@H]4CCC5=CC(=O)C=C[C@]5(C)[C@H]4[C@@H](O)C[C@]3(C)[C@]2(C(=O)CO)O1 (stereo not given in full), Cc1occc(=O)c1OC(=O)C(C)C, COC(=O)c1cccnc1, COc1ccc(OC)c(N=Nc2c(O)ccc3ccccc23)c1, C=Cc1ccncc1, COc1ccccc1[N+](=O)[O-], CS(=O)(=O)c1ccc(C2=C(c3ccccc3)C(=O)OC2)cc1
